In ChEMBL document CHEMBL1961873, “Compounds: GSK PKIS; Assays: Nanosyn kinase panel” (2012):

Experiments:
[1] = biological target: Protein kinase C gamma type (Homo sapiens) (UniProt P05129); settings: at 1 µM;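 also: each value is an averaged percent inhibition of the enzyme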
[2] = biological target: T1, Protein kinase C iota type (Homo sapiens) (UniProt P41743); settings: at 0.1 µM
T1 sequence (whole entry): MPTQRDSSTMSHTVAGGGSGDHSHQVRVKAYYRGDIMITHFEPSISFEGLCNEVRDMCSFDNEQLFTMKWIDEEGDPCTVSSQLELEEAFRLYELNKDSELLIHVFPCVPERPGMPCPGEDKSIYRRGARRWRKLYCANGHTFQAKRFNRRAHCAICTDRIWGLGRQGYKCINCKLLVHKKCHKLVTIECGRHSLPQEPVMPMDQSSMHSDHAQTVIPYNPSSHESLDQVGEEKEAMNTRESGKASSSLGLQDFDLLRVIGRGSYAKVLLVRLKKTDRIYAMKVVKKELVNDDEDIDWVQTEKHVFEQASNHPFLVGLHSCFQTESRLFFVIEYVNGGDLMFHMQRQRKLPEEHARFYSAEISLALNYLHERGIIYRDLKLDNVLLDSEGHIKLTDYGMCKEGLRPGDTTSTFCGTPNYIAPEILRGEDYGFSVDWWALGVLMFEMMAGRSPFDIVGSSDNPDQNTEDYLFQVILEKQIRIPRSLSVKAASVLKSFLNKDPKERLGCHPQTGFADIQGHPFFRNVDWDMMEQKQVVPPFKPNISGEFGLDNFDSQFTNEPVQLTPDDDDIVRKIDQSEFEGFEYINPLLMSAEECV

[3] = biological target: T1, Protein kinase C iota type (Homo sapiens); settings: at 1 µM
[4] = biological target: Protein kinase C theta type (Homo sapiens) (UniProt Q04759); settings: at 0.1 µM
Protein kinase C theta type (Homo sapiens), sequence (Q04759 whole entry, looked up): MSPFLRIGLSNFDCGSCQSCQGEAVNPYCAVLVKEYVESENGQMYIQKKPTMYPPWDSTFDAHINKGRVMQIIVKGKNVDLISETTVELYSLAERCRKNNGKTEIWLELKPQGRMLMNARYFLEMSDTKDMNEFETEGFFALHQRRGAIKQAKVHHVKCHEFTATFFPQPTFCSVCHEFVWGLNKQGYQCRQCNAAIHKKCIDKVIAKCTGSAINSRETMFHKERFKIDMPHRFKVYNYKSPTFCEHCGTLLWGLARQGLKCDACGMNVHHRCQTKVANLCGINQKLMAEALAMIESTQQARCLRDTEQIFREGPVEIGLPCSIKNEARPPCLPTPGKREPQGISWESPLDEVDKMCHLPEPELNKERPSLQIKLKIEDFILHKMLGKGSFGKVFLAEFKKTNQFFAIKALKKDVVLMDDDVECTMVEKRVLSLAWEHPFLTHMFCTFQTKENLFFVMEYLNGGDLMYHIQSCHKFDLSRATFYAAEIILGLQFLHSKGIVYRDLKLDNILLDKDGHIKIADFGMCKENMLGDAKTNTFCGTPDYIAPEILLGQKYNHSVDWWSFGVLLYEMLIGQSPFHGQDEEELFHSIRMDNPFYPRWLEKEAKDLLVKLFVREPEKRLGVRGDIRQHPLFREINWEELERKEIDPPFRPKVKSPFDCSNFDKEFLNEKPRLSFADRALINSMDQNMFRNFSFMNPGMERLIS

[5] = biological target: Protein kinase C theta type (Homo sapiens) (UniProt Q04759); settings: at 1 µM
[6] = biological target: Protein kinase C beta type (Homo sapiens) (UniProt P05771); settings: at 0.1 µM
Protein kinase C beta type (Homo sapiens), sequence (P05771 2-671 limits assumed): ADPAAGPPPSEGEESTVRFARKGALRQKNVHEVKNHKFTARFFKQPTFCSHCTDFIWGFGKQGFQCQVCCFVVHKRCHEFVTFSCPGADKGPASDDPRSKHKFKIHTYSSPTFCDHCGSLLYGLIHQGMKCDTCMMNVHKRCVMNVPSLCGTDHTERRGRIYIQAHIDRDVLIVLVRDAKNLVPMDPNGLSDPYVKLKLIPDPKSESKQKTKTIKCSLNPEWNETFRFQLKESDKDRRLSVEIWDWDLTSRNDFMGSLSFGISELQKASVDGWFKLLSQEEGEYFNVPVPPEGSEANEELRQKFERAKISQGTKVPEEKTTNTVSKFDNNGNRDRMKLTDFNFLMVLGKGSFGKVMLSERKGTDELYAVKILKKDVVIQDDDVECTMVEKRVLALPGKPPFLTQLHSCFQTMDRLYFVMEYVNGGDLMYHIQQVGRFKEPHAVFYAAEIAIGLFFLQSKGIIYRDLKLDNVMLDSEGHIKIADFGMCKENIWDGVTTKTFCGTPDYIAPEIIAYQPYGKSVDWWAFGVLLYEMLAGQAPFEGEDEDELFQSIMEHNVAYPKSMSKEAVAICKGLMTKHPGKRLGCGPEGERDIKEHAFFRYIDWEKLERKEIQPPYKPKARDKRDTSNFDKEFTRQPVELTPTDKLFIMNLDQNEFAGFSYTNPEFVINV

[7] = biological target: Protein kinase C beta type (Homo sapiens) (UniProt P05771); settings: at 1 µM
[8] = biological target: T2, Serine/threonine-protein kinase D1 (Homo sapiens) (UniProt Q15139); settings: at 0.1 µM
T2 sequence (whole entry): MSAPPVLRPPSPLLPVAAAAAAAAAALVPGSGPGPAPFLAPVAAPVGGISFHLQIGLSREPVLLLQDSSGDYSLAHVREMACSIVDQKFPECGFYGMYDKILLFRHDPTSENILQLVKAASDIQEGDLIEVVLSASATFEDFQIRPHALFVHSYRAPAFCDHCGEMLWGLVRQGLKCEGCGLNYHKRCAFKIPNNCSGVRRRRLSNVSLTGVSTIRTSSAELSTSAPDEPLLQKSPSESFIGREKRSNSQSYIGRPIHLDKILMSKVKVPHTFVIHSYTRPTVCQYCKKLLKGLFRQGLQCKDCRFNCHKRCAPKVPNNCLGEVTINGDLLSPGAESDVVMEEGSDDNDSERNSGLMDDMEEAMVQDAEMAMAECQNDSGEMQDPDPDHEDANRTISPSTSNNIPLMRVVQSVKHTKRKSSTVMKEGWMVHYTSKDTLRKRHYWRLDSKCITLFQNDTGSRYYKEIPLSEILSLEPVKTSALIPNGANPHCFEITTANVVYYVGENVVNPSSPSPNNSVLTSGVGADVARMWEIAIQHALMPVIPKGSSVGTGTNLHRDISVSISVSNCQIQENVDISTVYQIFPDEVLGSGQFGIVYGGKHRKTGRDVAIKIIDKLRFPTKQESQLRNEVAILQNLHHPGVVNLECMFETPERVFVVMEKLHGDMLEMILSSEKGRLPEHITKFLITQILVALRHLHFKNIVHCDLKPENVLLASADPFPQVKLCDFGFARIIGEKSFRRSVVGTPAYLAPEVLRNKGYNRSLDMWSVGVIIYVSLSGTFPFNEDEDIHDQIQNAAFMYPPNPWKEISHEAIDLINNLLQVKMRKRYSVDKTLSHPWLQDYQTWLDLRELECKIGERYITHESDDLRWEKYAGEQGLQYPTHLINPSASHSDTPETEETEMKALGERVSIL

[9] = biological target: T2, Serine/threonine-protein kinase D1 (Homo sapiens); settings: at 1 µM
[10] = biological target: T3, Serine/threonine-protein kinase D2 (Homo sapiens) (UniProt Q9BZL6); settings: at 0.1 µM;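 also: reported percent inhibition values are means, part of the GSK PKIS kinase panel screen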
T3 sequence (whole entry): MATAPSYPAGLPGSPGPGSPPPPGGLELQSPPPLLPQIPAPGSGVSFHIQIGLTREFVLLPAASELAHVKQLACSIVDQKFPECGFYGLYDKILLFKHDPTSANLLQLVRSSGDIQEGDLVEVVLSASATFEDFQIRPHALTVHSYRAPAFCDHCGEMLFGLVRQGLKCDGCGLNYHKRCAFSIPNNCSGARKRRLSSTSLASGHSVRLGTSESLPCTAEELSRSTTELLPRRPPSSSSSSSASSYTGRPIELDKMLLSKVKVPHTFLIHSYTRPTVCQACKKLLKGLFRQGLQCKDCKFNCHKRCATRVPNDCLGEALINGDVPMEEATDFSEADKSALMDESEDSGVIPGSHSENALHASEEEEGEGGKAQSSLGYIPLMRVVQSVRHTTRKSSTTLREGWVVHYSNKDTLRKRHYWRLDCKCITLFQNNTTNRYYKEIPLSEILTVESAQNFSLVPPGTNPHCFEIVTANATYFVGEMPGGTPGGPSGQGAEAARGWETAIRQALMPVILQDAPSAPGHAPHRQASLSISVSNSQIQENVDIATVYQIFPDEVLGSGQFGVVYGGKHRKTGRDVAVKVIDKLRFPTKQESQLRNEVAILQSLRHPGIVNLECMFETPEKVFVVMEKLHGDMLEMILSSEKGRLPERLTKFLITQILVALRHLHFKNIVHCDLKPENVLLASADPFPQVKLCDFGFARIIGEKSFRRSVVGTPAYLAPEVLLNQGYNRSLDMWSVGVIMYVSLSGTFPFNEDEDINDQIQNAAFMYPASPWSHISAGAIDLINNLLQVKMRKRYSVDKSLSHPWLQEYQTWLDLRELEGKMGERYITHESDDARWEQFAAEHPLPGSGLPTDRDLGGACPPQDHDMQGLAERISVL

SMILES | inhibition [1] [%] | inhibition [2] [%] | inhibition [3] [%] | inhibition [4] [%] | inhibition [5] [%] | inhibition [6] [%] | inhibition [7] [%] | inhibition [8] [%] | inhibition [9] [%] | inhibition [10] [%]
COc1ccc(-c2cc(-c3c[nH]nc3-c3ccccn3)ccn2)cc1 | 1.71 | 1.68 | 0.87 | 2.82 | 5.05 | 0.62 | 1.96 | 8.14 | 37.8 | 9.14
c1cc(-c2cnn3nc(N4CCOCC4)ccc23)nc(NC2CC2)n1 | 1.85 | 1.79 | 3.89 | 1.39 | 1.61 | 0.87 | 1.89 | 3.97 | 39.6 | 6.38
COc1ccc(CNC(=O)c2ccc(-c3cc(-c4nnc(C)o4)ccc3C)cc2)cc1 | 2.05 | 2.77 | 0.76 | 2.86 | 5.52 | 2.73 | 3.61 | 2.89 | -0.42 | 0.8
COc1cc(Nc2nccc(Nc3ccc4c(C)n[nH]c4c3)n2)cc(OC)c1OC | 5.39 | 1.08 | 3.92 | 1.17 | -0.29 | 2.72 | 6.67 | 2.61 | 2.11 | 1.03
Fc1ccc(-c2nn3ncccc3c2-c2ccnc(Nc3ccc4c(c3)OCCO4)n2)cc1 | 7.86 | 0.67 | 3.27 | 1.22 | 3.8 | 3.86 | 20.1 | 4.89 | 36.5 | 8.87
c1ccc(-c2nc3n(c2-c2ccc4c(c2)OCO4)CCC3)nc1 | 2.8 | 2.19 | 3.9 | 1.78 | 3.83 | 1.96 | 4.57 | 1.92 | 5.43 | 1.94
CCOc1ccc2c(-c3ccnc(Nc4cccc(C(F)(F)F)c4)n3)cnn2n1 | 2.94 | 1.45 | 0.72 | 0.84 | 0.7 | 0.45 | 0.29 | 3.34 | 3.21 | 3.62
CCn1c(-c2nonc2N)nc2c(C#CC(C)(C)O)nc(OC[C@H](N)c3ccccc3)cc21 | 45.5 | 0.16 | 3.1 | 55.1 | 82.7 | 16.3 | 59.4 | 5.85 | 29.9 | 5.65
